Experimental findings from PubChem BioAssay (Tox21) are described below.

Experiment [1] can be described thus: qHTS assay to identify small molecule antagonists of the thyroid receptor (TR) signaling pathway (AID 743065). Note: nearly all actives have a fitted effect of over 55% in size. Note: potency is the fitted concentration of half-maximal effect. The method in brief: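 GH3.TRE-Luc rat pituitary cells (two TREs driving luciferase) were dosed with compound, then stimulated with 1 nM T3 (final) for 23.5 h at 37 C. ONE-Glo luminescence was the read-out, with CellTiter-Fluor fluorescence as the cytotoxicity counter-screen.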
(In qHTS, concentration-response curves come from the screen itself.)

The test system of experiment [2] is thyroid hormone receptor (rat, GH3 cells). Kind of experiment: qHTS assay to identify small molecule agonists of the thyroid receptor (TR) signaling pathway (AID 743066; calls by dose curve).
Experiment [3] can be described thus: qHTS assay to identify small molecule antagonists of the estrogen receptor alpha (ER-alpha) signaling pathway - cell viability counter screen (AID 743074; calls by dose curve;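 note: HEK293 cells carrying ER-alpha-UAS-bla reporter stimulated with 17beta-estradiol; nearly all actives have a fitted effect of over 45% in size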).
Experiment [4] deals with Estrogen receptor (Homo sapiens) (UniProt P03372). Nature of the experiment: qHTS assay to identify small molecule agonists of the estrogen receptor alpha (ER-alpha) signaling pathway (AID 743075; calls by dose curve;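 note: HEK293 GripTite cells with ER-alpha and UAS-driven beta-lactamase reporter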; note: potency is the fitted concentration of half-maximal effect).
The target is the same in experiment [5]. Kind of experiment: qHTS assay to identify small molecule agonists of the estrogen receptor alpha (ER-alpha) signaling pathway using the BG1 cell line (AID 743079). Note: nearly all actives have a fitted effect of over 20% in size. Note: potency is the fitted concentration of half-maximal effect. The following applies: BG1Luc4E2 cells, ERE-luciferase agonist, 22 h; activation: at 70.3 µM (top of the series).
Experiment [6] is described as follows: qHTS assay to identify small molecule antagonists of the estrogen receptor alpha (ER-alpha) signaling pathway using the BG1 cell line (AID 743080; calls by dose curve;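 note: BG1 cells stimulated with 17beta-estradiol alongside compound; nearly all actives have a fitted effect of over 25% in size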). The method in brief: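 Quantitative HTS on the Tox21 10K library: BG1 cells with endogenous ER-alpha and ERE-luciferase reporter, 17beta-estradiol stimulation, 21.5 h compound exposure, luminescence endpoint with parallel fluorescence cytotoxicity counter-read.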

Experiment [7] can be described thus: qHTS assay to identify small molecule antagonists of the estrogen receptor alpha (ER-alpha) signaling pathway using the BG1 cell line - cell viability counter screen (AID 743081).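 Note: compound given together with 17beta-estradiol as the ER stimulus; nearly all actives have a fitted effect of over 45% in size.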
Experiment [8] addresses Aromatase (Homo sapiens) (UniProt P11511). Nature of the experiment: qHTS assay to identify aromatase inhibitors (AID 743083). Note: nearly all actives have a fitted effect of over 55% in size. Note: potency is the fitted concentration of half-maximal effect.
A short description of experiment [9]: qHTS assay to identify aromatase inhibitors - cell viability counter screen (AID 743084).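 Note: cells stimulated with testosterone during compound exposure; nearly all actives have a fitted effect of over 55% in size.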 Note: potency is the fitted concentration of half-maximal effect.
Experiment [10] in a line: qHTS assay to identify small molecule that activate the aryl hydrocarbon receptor (AhR) signaling pathway - cell viability counter screen (AID 743086). Note: nearly all actives have a fitted effect of over 45% in size. Note: potency is the fitted concentration of half-maximal effect. Summed up: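 HepG2-AhR-luc (HG2L7.5c1) cells, 4000/well, treated 24 h at 37 C with compound; viability measured as CellTiter-Fluor fluorescence after 30 min in the same wells as the luciferase read.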
Experiment [11] has as its target Peroxisome proliferator-activated receptor gamma (Homo sapiens) (UniProt P37231). Kind of experiment: qHTS assay to identify small molecule agonists of the peroxisome proliferator-activated receptor gamma (PPARg) signaling pathway (AID 743094; active = well fitted activation curve with a large enough effect in the signal ratio in the repeat runs, not every such curve was filed as active; inconclusive = weak or mixed curves, or effect the other way; inactive = no such curve, though single readings can be large or run the other way; the % refers to the signal ratio). The method in brief: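 Cell-based bla reporter, HEK293H background, PPARg-driven UAS. Pre-incubation 5 h, 37C, 5% CO2. Compound 17 h, 37C. Substrate 1 h RT; fluorescence.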

Experiment [12] has the same target. Kind of experiment: qHTS assay to identify small molecule antagonists of the peroxisome proliferator-activated receptor gamma (PPARg) signaling pathway (AID 743191; calls by dose curve; note: nearly all actives have a fitted effect of over 30% in size). The method in brief:
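GeneBLAzer PPARg UAS-bla HEK293H cells, 5 h post-plating, exposed to compounds 17 h at 37C. LiveBLAzer B/G FRET substrate added for 1 h at room temperature; beta-lactamase reporter read by fluorescence intensity.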

Experiment [13] is described as follows: qHTS assay to identify small molecule antagonists of the peroxisome proliferator-activated receptor gamma (PPARg) signaling pathway - cell viability counter screen (AID 743194). Note: nearly all actives have a fitted effect of over 55% in size. Note: potency is the fitted concentration of half-maximal effect. Summed up:
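Cytotoxicity counter screen in PPARg-bla HEK293H cells, same wells as reporter assay. Compounds plus 50 nM rosiglitazone (final) for 17 h at 37 C, then viability read by CellTiter-Glo luminescence.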

Experiment [14] in a line: qHTS assay for small molecule agonists of the antioxidant response element (ARE) signaling pathway (AID 743202; active = well fitted activation curve with a large enough effect in the signal ratio in the repeat runs, not every such curve was filed as active; inconclusive = weak or mixed curves, or effect the other way; inactive = no such curve, though single readings can be large or run the other way; the % refers to the signal ratio; note: potency is the fitted concentration of half-maximal effect). The method in brief: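 HepG2 ARE-bla reporter line, 2,000 cells/well; 5 h preincubation 37 C/5% CO2; compound (DMSO) 16 h 37 C; B/G FRET substrate 2 h RT; fluorescence intensity.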
Experiment [15] in a line: qHTS assay for small molecule agonists of the antioxidant response element (ARE) signaling pathway - cell viability counter screen (AID 743203; calls by dose curve; note: nearly all actives have a fitted effect of over 55% in size; note: potency is the fitted concentration of half-maximal effect). The method in brief:
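Measured in the same wells as the beta-lactamase ARE reporter, this read-out is CellTiter-Glo luminescence from HepG2 ARE-bla cells given compounds for 16 hrs.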

Experiment [16] is described as follows: qHTS assay for small molecule activators of the heat shock response signaling pathway - cell viability counter screen (AID 743209). Note: nearly all actives have a fitted effect of over 50% in size. Note: potency is the fitted concentration of half-maximal effect. Summed up: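 Same-well multiplex: after 2.5 h room-temperature incubation with LiveBLAzer B/G substrate and fluorescence reading, CellTiter-Glo reagent was added to HSE-bla HeLa cells that had received compound for 5 h at 37 C; luminescence read after 30 min.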

Experiment [17] is described as follows: qHTS assay for small molecule activators of the heat shock response signaling pathway (AID 743210; active = well fitted activation curve with a large enough effect in the signal ratio in the repeat runs, with a control signal flat, not every such curve was filed as active; inconclusive = weak or mixed curves; the % refers to the signal ratio). The method in brief: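 Beta-lactamase reporter read-out: FRET substrate fluorescence after 2.5 h at RT, following 5 h compound treatment at 37 C of HeLa cells carrying HSE-driven bla reporter; quantitative HTS format.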
Experiment [18] addresses Aryl hydrocarbon receptor (Homo sapiens) (UniProt P35869). Nature of the experiment: qHTS assay to identify small molecule that activate the aryl hydrocarbon receptor (AhR) signaling pathway (AID 743085).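 For activation: HG2L7.5c1 human HepG2 liver cells with stably integrated DRE-driven firefly reporter.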 Note: nearly all actives have a fitted effect of over 15% in size. Note: potency is the fitted concentration of half-maximal effect. Summed up: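 AhR agonist activity is inferred from enhanced light output of a DRE-controlled firefly luciferase reporter in HepG2 cells, measured with ONE-Glo following 24 h treatment at 37C.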

For experiment [19], the target named is Estrogen receptor (Homo sapiens) (UniProt P03372). Kind of experiment: qHTS assay to identify small molecule antagonists of the estrogen receptor alpha (ER-alpha) signaling pathway (AID 743069; active = well fitted curve in the direction sought with a large enough effect in the signal ratio in the repeat runs, not every such curve was filed as active; inconclusive = weak or mixed curves, or effect the other way; inactive = no such curve, though single readings can be large or run the other way; the % refers to the signal ratio). The method in brief: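 Beta-lactamase FRET fluorescence is read after 2 hr at room temperature with LiveBLAzer B/G substrate. Before that, ER-alpha-bla HEK293 cells sit 4 hr after plating, then receive compound plus 17beta-estradiol and incubate 18 hr at 37C.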

Experiment [20] can be described thus: qHTS assay to identify small molecule antagonists of the thyroid receptor (TR) signaling pathway - cell viability counter screen (AID 743064). Note: nearly all actives have a fitted effect of over 50% in size. Note: potency is the fitted concentration of half-maximal effect. Summed up:
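In rat pituitary GH3.TRE-Luc reporter cells co-exposed to compound and 1 nM T3 for 23.5 h, cytotoxicity was assessed with CellTiter-Fluor in the same wells, read by fluorescence.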

Where “and” joins values, the source holds several entries; their conditions need not be identical. Identical values can stand only once. Calls of active or inactive are those of the source. Unless noted, calls come from the whole dose curve; as a rule, active = well fitted curve in the direction sought with a large enough effect in the repeat runs; inconclusive = weak or mixed curves; inactive = no such curve, though single readings can be large; an effect the other way counts as inactive or inconclusive.

Aromatase (Homo sapiens), sequence (P11511 whole entry, looked up): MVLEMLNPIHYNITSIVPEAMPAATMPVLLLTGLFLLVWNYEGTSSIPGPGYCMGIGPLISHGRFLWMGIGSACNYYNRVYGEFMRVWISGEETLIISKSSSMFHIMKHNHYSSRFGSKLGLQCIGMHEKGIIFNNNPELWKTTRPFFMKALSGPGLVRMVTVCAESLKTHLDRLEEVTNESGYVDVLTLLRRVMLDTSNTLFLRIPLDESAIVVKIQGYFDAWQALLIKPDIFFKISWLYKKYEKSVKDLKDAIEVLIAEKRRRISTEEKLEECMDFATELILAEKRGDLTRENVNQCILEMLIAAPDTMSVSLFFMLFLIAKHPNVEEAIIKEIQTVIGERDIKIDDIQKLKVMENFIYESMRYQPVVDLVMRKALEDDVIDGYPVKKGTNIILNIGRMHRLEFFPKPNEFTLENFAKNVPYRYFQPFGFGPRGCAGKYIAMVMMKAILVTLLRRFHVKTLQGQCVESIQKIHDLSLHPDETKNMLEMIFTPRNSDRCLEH
Aryl hydrocarbon receptor (Homo sapiens), sequence (P35869 whole entry, looked up): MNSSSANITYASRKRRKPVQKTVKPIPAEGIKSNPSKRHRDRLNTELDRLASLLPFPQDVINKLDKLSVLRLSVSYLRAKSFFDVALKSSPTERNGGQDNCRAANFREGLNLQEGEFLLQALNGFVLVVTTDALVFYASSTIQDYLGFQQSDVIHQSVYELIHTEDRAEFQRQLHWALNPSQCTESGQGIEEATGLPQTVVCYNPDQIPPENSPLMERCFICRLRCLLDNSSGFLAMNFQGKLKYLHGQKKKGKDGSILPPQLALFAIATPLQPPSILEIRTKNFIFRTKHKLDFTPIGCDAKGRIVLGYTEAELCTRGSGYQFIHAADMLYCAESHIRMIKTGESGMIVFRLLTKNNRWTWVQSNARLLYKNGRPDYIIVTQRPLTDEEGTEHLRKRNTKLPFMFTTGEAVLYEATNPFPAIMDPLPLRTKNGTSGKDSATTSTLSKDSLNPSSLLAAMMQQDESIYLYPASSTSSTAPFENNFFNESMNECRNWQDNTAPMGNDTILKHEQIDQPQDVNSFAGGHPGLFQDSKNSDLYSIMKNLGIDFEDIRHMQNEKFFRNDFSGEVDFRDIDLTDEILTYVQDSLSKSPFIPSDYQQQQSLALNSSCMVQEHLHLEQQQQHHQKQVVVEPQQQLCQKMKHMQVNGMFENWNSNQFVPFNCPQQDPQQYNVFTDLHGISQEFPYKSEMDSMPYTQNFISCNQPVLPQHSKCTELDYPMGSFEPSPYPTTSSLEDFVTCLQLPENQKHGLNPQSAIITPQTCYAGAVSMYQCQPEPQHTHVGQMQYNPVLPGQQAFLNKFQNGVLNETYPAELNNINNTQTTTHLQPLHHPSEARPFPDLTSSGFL
Estrogen receptor (Homo sapiens), sequence (P03372 whole entry, looked up): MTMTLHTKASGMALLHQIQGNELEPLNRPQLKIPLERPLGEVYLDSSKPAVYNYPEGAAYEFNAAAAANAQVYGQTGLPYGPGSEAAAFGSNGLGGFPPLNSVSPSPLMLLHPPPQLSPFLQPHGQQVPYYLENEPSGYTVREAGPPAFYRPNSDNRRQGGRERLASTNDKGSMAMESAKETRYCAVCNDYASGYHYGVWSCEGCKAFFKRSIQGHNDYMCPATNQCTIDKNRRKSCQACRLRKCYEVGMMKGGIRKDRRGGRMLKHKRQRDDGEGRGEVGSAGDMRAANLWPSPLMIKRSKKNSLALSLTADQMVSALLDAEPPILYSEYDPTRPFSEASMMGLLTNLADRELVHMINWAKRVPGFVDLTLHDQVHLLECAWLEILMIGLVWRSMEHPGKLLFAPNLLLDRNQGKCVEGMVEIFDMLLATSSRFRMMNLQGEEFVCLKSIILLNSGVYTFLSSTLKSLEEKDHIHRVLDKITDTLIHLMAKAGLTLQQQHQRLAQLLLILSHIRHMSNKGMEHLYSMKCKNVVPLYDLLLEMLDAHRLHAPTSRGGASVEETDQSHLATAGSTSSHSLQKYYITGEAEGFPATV
Peroxisome proliferator-activated receptor gamma (Homo sapiens), sequence (P37231 whole entry, looked up): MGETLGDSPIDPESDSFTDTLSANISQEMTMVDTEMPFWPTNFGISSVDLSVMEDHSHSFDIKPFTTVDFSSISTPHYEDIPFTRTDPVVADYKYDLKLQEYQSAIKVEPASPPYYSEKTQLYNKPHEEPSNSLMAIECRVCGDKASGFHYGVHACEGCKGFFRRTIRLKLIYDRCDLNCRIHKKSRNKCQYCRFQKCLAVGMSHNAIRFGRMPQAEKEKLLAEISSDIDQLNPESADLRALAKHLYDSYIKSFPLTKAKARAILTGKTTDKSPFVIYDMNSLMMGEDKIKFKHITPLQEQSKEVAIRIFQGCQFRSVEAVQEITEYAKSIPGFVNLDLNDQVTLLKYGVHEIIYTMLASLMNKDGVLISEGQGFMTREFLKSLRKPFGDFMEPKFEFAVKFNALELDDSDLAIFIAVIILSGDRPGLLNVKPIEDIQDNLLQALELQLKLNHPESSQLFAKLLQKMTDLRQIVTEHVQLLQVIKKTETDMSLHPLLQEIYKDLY

With `Oc1cccc(O)c1O`, the Potency entry in [1], in [3], in experiment [6], in [7], in [8] and in experiment [9] was “inactive” throughout. Further, the Potency result in experiment [10], in [11], in experiment [12], in experiment [13], in experiment [14] and in experiment [15] was “inactive” throughout. Besides, the Potency result in [16] and in experiment [17] was “inactive” throughout. For the same compound, the outcome in experiment [2] was inactive. The Potency was 21.3 µM [inconclusive] (active) and 54.5 µM [inconclusive] (active) in [4]; 5.96 µM (active) in experiment [5].
With `O=C1c2ccccc2C(=O)C1(O)O`, the Potency is 54.8 µM (active) in [1] and 61.4 µM (active) in experiment [18]. The outcome in [2] was inactive. The Potency result in experiment [3], in experiment [4], in [5], in [7], in [10] and in [11] was “inactive” throughout. Besides, the Potency result in experiment [12], in experiment [13], in experiment [14] and in [16] was “inactive” in each case.
For the compound `C1COC1`, the Potency entry in experiment [1], in experiment [19], in [3], in [4], in experiment [6] and in experiment [7] was “inactive” throughout. Besides, the Potency result in experiment [8], in experiment [9], in [18], in experiment [10], in [11] and in [12] was “inactive” each time. Moreover, the Potency result in [13], in [14], in experiment [15], in [16] and in experiment [17] was “inactive” in each case. For the same compound, the call in experiment [2] was inactive.
In the case of `CN1CC(=O)N2[C@H](c3ccc4c(c3)OCO4)c3[nH]c4ccccc4c3C[C@@H]2C1=O`, the Potency result in [1], in experiment [19], in experiment [4], in experiment [5], in experiment [7] and in experiment [8] was “inactive” throughout. In addition, the Potency entry in [11], in experiment [12], in [13], in [14], in experiment [16] and in experiment [17] was “inactive” each time. Further, the compound was classed as inactive in experiment [2].
Regarding `CCCCCCCCC(CCCCCC)C(=O)O` (stereo unspecified), the Potency entry in experiment [20], in experiment [3], in [7], in [18], in experiment [10] and in experiment [14] was “inactive” each time. Further, the result in experiment [2] was inactive. Moreover, the Potency in [13] is 38.9 µM (active); in experiment [16] it was 17.4 µM (active).
For the compound `c1ccc2sc(SN(C3CCCCC3)C3CCCCC3)nc2c1`, the values for the Potency in experiment [1] and in experiment [14] were 21.4 µM (active) and 30.3 µM (active), respectively. The result in experiment [2] was inactive. For the same compound, the Potency result in experiment [19], in experiment [3], in experiment [4], in experiment [5], in [6] and in [7] was “inactive” each time. For the same compound, the Potency result in experiment [8], in experiment [9], in experiment [10], in experiment [11], in [15] and in experiment [16] was “inactive” in each case. Besides, in [17], the Potency entry is “inactive”.
With `Nc1nc2ccc([N+](=O)[O-])cc2s1`, the Potency was 48.6 µM (active) in [1], 32.5 µM (active) in experiment [18] and 9.69 µM (active) in [14]. The compound was called inactive in [2]. For the same compound, the Potency entry in [8] and in experiment [11] was “inactive” each time.
Regarding `Nc1nnc(-c2ccc([N+](=O)[O-])o2)o1`, the Potency was 61.1 µM (active) in experiment [20]; 48.6 µM (active) in experiment [8]; 61.1 µM (active) in [9]; 54.5 µM (active) in [10]; 48.6 µM (active) in [15]. In addition, the Potency result in experiment [19], in experiment [3], in experiment [4], in experiment [11], in experiment [12] and in experiment [16] was “inactive” throughout. Further, the Potency entry in experiment [17] was “inactive”.
Regarding `O=C1c2ccccc2C(=O)C1c1ccc(Br)cc1`, the Potency result in [20], in [3], in [4], in experiment [5], in experiment [6] and in [7] was “inactive” each time. The Potency result in experiment [8], in experiment [9], in experiment [10], in [11], in experiment [13] and in experiment [15] was “inactive” in each case. Besides, the Potency result in experiment [16] is “inactive”. Besides, the Potency in [18] is 11.9 µM (active).
On to `Oc1ccc(Cl)c2cccnc12`, for which the Potency in [20] was 7.5 µM (active); in experiment [8] it was 3.35 µM (active); in experiment [18], 11.9 µM (active); in experiment [14], 23.7 µM (active). Also, the Potency entry in [3], in experiment [4], in [5], in experiment [6], in experiment [7] and in experiment [10] was “inactive” each time. The Potency entry in [11], in [15] and in experiment [16] was “inactive” throughout.
